The campaign covered roughly 360,000 compounds. About 8,200 (2.3%) were called active. Rule as the data show it: active = inhibition above about 27%; inactive = the rest. Only a selection was taken, and actives are over-represented in it overall.
These compounds were tested against Fructose-bisphosphate aldolase (Mycobacterium tuberculosis (strain ATCC 25618 / H37Rv)) (UniProt P9WQA3) (assay: Mtb FBA enzyme inhibitors, primary screen, biochemical, fluorescence, strain H37Rv (AID 588726;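 also: 0% = vehicle and 100% = reference inhibitor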)). Details: purified M. tuberculosis FBA, fluorescence read-out, at 1 µM, active compounds read high.
Sequence of Fructose-bisphosphate aldolase (Mycobacterium tuberculosis (strain ATCC 25618 / H37Rv)) (P9WQA3 whole entry, looked up): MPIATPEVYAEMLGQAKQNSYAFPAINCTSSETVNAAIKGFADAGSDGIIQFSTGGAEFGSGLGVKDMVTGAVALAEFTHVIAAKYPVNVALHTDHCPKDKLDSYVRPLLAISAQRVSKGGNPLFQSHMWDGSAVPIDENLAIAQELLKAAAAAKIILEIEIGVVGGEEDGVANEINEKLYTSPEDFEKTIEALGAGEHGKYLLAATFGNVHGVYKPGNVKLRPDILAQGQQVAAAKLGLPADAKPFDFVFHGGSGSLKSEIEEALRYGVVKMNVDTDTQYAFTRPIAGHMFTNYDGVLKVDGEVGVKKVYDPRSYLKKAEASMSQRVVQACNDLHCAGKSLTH

SMILES | inhibition
CC(C)(C)c1ccc(C(=O)NCC(=O)OCN2C(=O)c3ccccc3C2=O)cc1 | -0.24% (inactive)
CC(C)Cc1nnc(N)s1 | 0.9% (inactive)
Cc1ccc(NC(=O)CSc2nnc(CNC(=O)c3ccccc3F)o2)cc1 | 0.75% (inactive)
CC1CCN(S(=O)(=O)c2ccc3c(c2)n(C)c(=O)n3C)CC1 | -1.94% (inactive)
COc1cccc(CCNC(=O)COc2cccc3c2OC(C)(C)C3)c1 | -1.69% (inactive)
CC1CCCC(NC(=O)COC(=O)[C@@H]2CC(O)CN2S(=O)(=O)c2ccc3c(c2)OCCO3)C1C (some centres undefined) | 0.53% (inactive)
COc1ccc(-c2cc(C(=O)NCCCN3CCOCC3)no2)cc1 | 3.9% (inactive)
O=c1c(-c2ccccc2)coc2c(CN3CCOCC3)c(O)ccc12 | 36.3% (active)
COc1ccc(CCNc2ncnc3c2nnn3Cc2ccccc2)cc1 | 0.68% (inactive)
COC(=O)C1=CO[C@@H](O[C@@H]2O[C@H](CO)[C@@H](O)[C@H](O)[C@H]2O)C2C1C[C@H](O)[C@@H]2C (some centres undefined) | -0.2% (inactive)
CCCCN=C(N)/C(C(=O)OCC)=C(\O)c1ccc(OC)cc1 | -0.66% (inactive)
COc1ccc(-c2nc3cnccn3c2NC2CCCCC2)cc1-c1cccc(Cl)c1 | 24.3% (inactive)
O=C(Nc1cccc(F)c1)c1coc(=O)c(Br)c1 | 171% (active)
Cc1cccn2c(=O)c3cc(C(=O)NCCN4CCOCC4)c(=N)n(Cc4cccnc4)c3nc12 | 131% (active)
Cc1ccc(Cn2cc(C(=O)NN)c(=O)c3ccc(F)cc32)cc1 | -0.43% (inactive)
CS(=O)(=O)N(CC(=O)N1CCCC1)Cc1ccccc1 | 1.15% (inactive)
O=C(CNS(=O)(=O)c1ccc2ccccc2c1)Nc1ccc(F)c(F)c1F | 1.83% (inactive)
Cc1ccc(OCC(=O)c2cc(C)n(Cc3ccco3)c2C)c([N+](=O)[O-])n1 | -5.32% (inactive)
COc1ccccc1CNC(=O)C1CCN(c2nc3ccccc3o2)CC1 | 0.23% (inactive)
O=C(NCc1cccc(Cl)c1)C1CCC(=O)N(C2CC2)C1 (centres undefined) | 1.48% (inactive)
COc1ccc(CNC(=O)c2cc(C(=O)C3CC3)c[nH]2)cc1 | 5.17% (inactive)
O=C(CCS(=O)(=O)Cc1ccccc1F)NCCCN1CCCCC1 | -1.06% (inactive)
CC(C)n1ncc2c(C(=O)NCc3ccccc3CN(C)C)cc(C3CC3)nc21 | 29.8% (active)
COc1ccccc1-c1oc2ccccc2c1C#CCCCCO | 30.8% (active)
CC(C)C(C(=O)NC1CCCCC1)N(CC1CCCO1)C(=O)CNS(=O)(=O)c1ccc(F)cc1 (centres undefined) | -0.74% (inactive)

SMILES | inhibition
COc1ccc(C(=O)Cn2nnc(-c3ccc(N4CCOCC4)cc3)n2)cc1OC | -1.43% (inactive)
CCN(CC(=O)NCCc1ccccc1)S(=O)(=O)c1ccc(C)cc1 | -0.83% (inactive)
COc1ccc(C(=O)CN2C(=O)NC3(CCc4ccccc43)C2=O)c(OC)c1 (centres undefined) | 1.92% (inactive)
COCCNC(=O)/C(C#N)=C/c1nc(N(C)C)n(-c2ccc(F)cc2)c1Cl | 0.71% (inactive)
Cc1cccc(N(C)C(=O)c2cc3c(=O)[nH]c4ccc(C)cc4c3s2)c1 | 2.59% (inactive)
COCCCn1c(C(=O)NC2CCCCC2)cc2c(=O)n3cccc(C)c3nc21 | 37.6% (active)
O=C(c1ccc(Cl)cc1)n1cnc2ccccc21 | 5.13% (inactive)
C=CCc1cccc2cc(C(=O)N3CCN(C(=O)OCC)CC3)c(=O)oc12 | 1.44% (inactive)
CN(Cc1ccccc1)C(=O)CCNC(=O)Cn1cnc2ccccc2c1=O | 5.26% (inactive)
CCOC(=O)[C@H]1[C@H]2COc3ccc(C)cc3[C@@H]2N2C(=O)CN(Cc3ccc(F)cc3)C(=O)[C@@]12C | 0.55% (inactive)
Cc1cc(C)cc(NC(=O)C(OC(=O)c2ccc(O)cc2)c2ccccc2)c1 (centres undefined) | 2.39% (inactive)
CCCC1OC23CCCCC2C(C#N)(C#N)C1(C#N)C(=N)O3 (centres undefined) | 48.2% (active)
CCCN1CCN(C(=O)Cn2ncc3ccccc32)CC1 | 2.25% (inactive)
CCCCn1c(=S)[nH]c2ncccc2c1=O | 0.66% (inactive)
COc1ccc(OC)c(NC(=O)Cn2c(=O)oc3ccccc32)c1 | -2.86% (inactive)
Cc1ccc(S(=O)(=O)N2CCN(C(=O)CSc3cc(C)ccc3C)CC2)c(C)c1 | 29.2% (active)
Cc1nc(SCC(=O)N2CCc3ccccc3C2)c2c(C)c(C)sc2n1 | 0.74% (inactive)
CCC(C)(C)C1CCC(=NNC(=O)c2ccc(Br)o2)CC1 (centres undefined) | -1.67% (inactive)
Clc1ccc2c(c1)C1=C(C(c3ccncc3)O2)C(c2ccc(Br)cc2)n2ncnc2N1 (centres undefined) | 1.95% (inactive)
NS(=O)(=O)c1cc2c(cc1Cl)NC(C(Cl)Cl)NS2(=O)=O (centres undefined) | 2.88% (inactive)
CCC(C)(C)n1nnnc1CN1CCN(c2nc3ccc(C)cc3cc2C#N)CC1 | 3.89% (inactive)
CCOC(=O)CNC(=O)CN1C(=O)CCSc2ccccc21 | 0.13% (inactive)
COc1ccc(C(F)(F)F)cc1N/C=C\c1nnnn1-c1ccc(C)cc1 | 1.79% (inactive)
COC(=O)c1sc(-c2ccc(C(C)(C)C)cc2)cc1NC(=O)/C=C/C(=O)O | 1.9% (inactive)
CCCCCCN1C[C@H](O)[C@@H](n2cc(C3CC3)nn2)C[C@@H]1c1ccc(Cl)cc1 | 0.57% (inactive)

SMILES | inhibition
COc1ccc(-c2cc(C(=O)Nc3ccccc3O)c3ccccc3n2)cc1 | 28.8% (active)
Cc1nc2ccc(NC(=O)C3CCCCC3)cc2s1 | 2.5% (inactive)
COc1ccc(NC(=O)c2cccc3c2C(=O)N(CC2CCCO2)C3)cc1OC (centres undefined) | -1.34% (inactive)
COc1cccc2cc(C(=O)N3CCN(C(=O)c4ccccc4)CC3)c(=O)oc12 | -2.27% (inactive)
COc1ccc(C(=O)NN2C(=O)C3C(c4ccccc4)C=CC(c4ccccc4)C3C2=O)cc1 (centres undefined) | 1.1% (inactive)
O=C(CN(Cc1ccc(Br)cc1)S(=O)(=O)c1ccccc1)NCc1ccncc1 | 3.05% (inactive)
COc1ccc(Br)c2c1C(=O)CC2 | 2.69% (inactive)
CCOc1ccc2c(=O)c(-c3ccc4c(c3)OCCCO4)c(C)oc2c1 | -0.24% (inactive)
CC/C(=N\NC(=O)c1c(C)nc2ccccn12)c1ccc(Cl)cc1 | 1.77% (inactive)
Cn1nc(C(F)(F)F)cc1-c1ccc(/C=C(\C#N)C(=O)c2cccc(C(F)(F)F)c2)s1 | 0.1% (inactive)
CC(C)CC(=O)N=C1SC2CS(=O)(=O)CC2N1CCc1ccccc1 (centres undefined) | -1.54% (inactive)
CCOC(=O)c1c(-c2ccccc2)oc2ccc(OC(=O)N(C)C)cc12 | 38.7% (active)
CCOC(=O)c1c(-c2ccccc2)oc2ccc(OCC(N)=O)cc12 | 72.7% (active)
CN(CC(=O)Nc1ccc(F)cc1)CC(=O)N1CCCCC1 | -1.7% (inactive)
O=C(CSCc1ccccc1Cl)NNC(=O)c1ccccc1 | -0.9% (inactive)
CC(Oc1ccc(F)cc1)C(=O)N1CCN(c2ncccn2)CC1 (centres undefined) | 1.68% (inactive)
O=C(OCc1cn([C@@H]2C[C@H](c3ccc(Cl)cc3)N(Cc3cccs3)C[C@H]2O)nn1)c1ccccc1 | 0.72% (inactive)
COc1ccc(C2CC(c3cccs3)=NN2c2nc(C)c(C(C)=O)s2)cc1OC (centres undefined) | 16.3% (inactive)
COCC(C)OC(=O)c1c(N)n(CCCN2CCOCC2)c2nc3ccccc3nc12 (centres undefined) | 104% (active)
CC1CN(c2cc(=O)n(Cc3ccc(F)cc3)c(=O)[nH]2)CC(C)O1 (centres undefined) | -1.34% (inactive)
O=C(O)CCc1nc2cc(Cl)ccc2n(Cc2ccccc2)c1=O | 1.59% (inactive)
O=C(c1ccccc1)c1cc(-c2ccccn2)c(N2CCOCC2)s1 | -4.69% (inactive)
CS(=O)(=O)Nc1ccc(C2=NN(S(C)(=O)=O)C(c3cccs3)C2)cc1 (centres undefined) | 73.8% (active)
O=C(NCC1CCCO1)c1cc2c([nH]c3ccccc32)c(-c2ccc(F)cc2)n1 (centres undefined) | 14% (inactive)
Cc1[nH]nc(-c2ccc(OCc3cnn(-c4ccccc4)c3)cc2O)c1Oc1ccc(Cl)cc1 | 3.96% (inactive)

SMILES | inhibition
Cc1ccc(C(=O)OCC(=O)Nc2ccc(Cl)cn2)cc1S(=O)(=O)N1CCOCC1 | -2.24% (inactive)
COc1ccc(-c2ccc3c(c2)[C@@H]2C[C@H](N(C)S(=O)(=O)c4ccccc4)[C@H]([C@H](C)O)C(=O)N2CC3)cc1 | 4.15% (inactive)
Cc1ccccc1CSc1nnc(Cn2c(=O)sc3ccccc32)n1C | 3.39% (inactive)
Cc1cccc(N2CC(C(=O)Nc3ccccc3N3CCCC3)CC2=O)c1C (centres undefined) | 3.07% (inactive)
O=C(Cc1coc2ccc3ccccc3c12)NCc1cccs1 | 0.72% (inactive)
CCc1ccccc1N1C(=O)C2C3CC(=O)C(c4ccccc43)C2C1=O (centres undefined) | 1.36% (inactive)
Cc1cc(C)cc(Oc2nc3c(C)cccn3c(=O)c2/C=C(\C#N)C(=O)NC2CCS(=O)(=O)C2)c1 (centres undefined) | 16.1% (inactive)
Cc1oc(-c2ccccc2F)nc1CS(=O)(=O)CC(=O)NCCCN(C)C1CCCCC1 | -2.64% (inactive)
Cn1cccc1-c1nc2ccccc2n1C | 28.6% (active)
COC(=O)CCNC(=O)c1ccc2[nH]c(C)c(C)c2c1 | 4.35% (inactive)
CCOc1ccc(CCNC(=O)COC(=O)c2c(OC)cccc2OC)cc1OCC | -0.8% (inactive)
CC(C)(C)C(=O)CSc1nc2ccccc2o1 | 2.23% (inactive)
CCN(C(=O)COC(=O)CCC(=O)c1cccs1)C1CCCCC1 | 4.65% (inactive)
COc1cc(OC)c(C2=NOC(C(=O)Nc3c(C)n(C)n(-c4ccccc4)c3=O)C2)cc1Cl (centres undefined) | -0.74% (inactive)
C#CCNC(=O)C1=C[C@@H](c2ccccc2)[C@H](CCCO)[C@@H](OCC)O1 | 0.54% (inactive)
O=C(O[C@H]1[C@H](Cc2ccccc2)NS(=O)(=O)[C@H]2C[C@@H]3C=C[C@]12O3)c1ccc([N+](=O)[O-])cc1 | 1.68% (inactive)
CC1(C)C2CC[C@]3(C)C(CC=C4[C@@H]5C[C@@](C)(CO)CC[C@]5(C(=O)O)CC[C@]43C)[C@@]2(C)CC[C@@H]1O (some centres undefined) | 0.29% (inactive)
Cc1cc(Nc2cc(N3CCN(C)CC3)nc(Sc3ccc(NC(=O)C4CC4)cc3)n2)n[nH]1 | 0.5% (inactive)
CCOc1ccc(S(=O)(=O)NCCC(=O)NCC2CCCO2)cc1 (centres undefined) | -1.07% (inactive)
O=C(CCc1ccccc1)Nc1cccc(-c2nnc(-c3ccco3)o2)c1 | 26.9% (active)
COc1ccc(-c2cc(C(=O)n3cnc4ccccc43)c3ccccc3n2)cc1 | 113% (active)
CC(=O)N1N=C(c2ccccc2)OC1c1cccnc1 (centres undefined) | -0.2% (inactive)
O=C(COc1ccc2ccccc2c1)N1CCN(C(=O)c2cccs2)CC1 | -0.2% (inactive)
O=C(CNC(=O)OCc1ccccc1)NC1CCCCNC1=O (centres undefined) | 0.55% (inactive)

Source: PubChem BioAssay AID588726 (The Scripps Research Institute Molecular Screening Center, 2011)
